Experimental data as given in ChEMBL document CHEMBL1961873, “Compounds: GSK PKIS; Assays: Nanosyn kinase panel” (2012).

Experiments:
[1] = molecular target: Serine/threonine-protein kinase 26 (Homo sapiens) (UniProt Q9P289); conditions: at 1 µM;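 further: mean inhibition of MST4 kinase activity, reported from the GSK PKIS inhibitor-set screening panel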
[2] = molecular target: Serine/threonine-protein kinase PAK 1 (Homo sapiens) (UniProt Q13153); conditions: at 0.1 µM
[3] = molecular target: Serine/threonine-protein kinase PAK 1 (Homo sapiens) (UniProt Q13153); conditions: at 1 µM
[4] = molecular target: Serine/threonine-protein kinase PAK 2 (Homo sapiens) (UniProt Q13177); conditions: at 0.1 µM
[5] = molecular target: Serine/threonine-protein kinase PAK 2 (Homo sapiens) (UniProt Q13177); conditions: at 1 µM
[6] = molecular target: Serine/threonine-protein kinase PAK 3 (Homo sapiens) (UniProt O75914); conditions: at 0.1 µM
[7] = molecular target: Serine/threonine-protein kinase PAK 3 (Homo sapiens) (UniProt O75914); conditions: at 1 µM
[8] = molecular target: Serine/threonine-protein kinase PAK 5 (Homo sapiens) (UniProt Q9P286); conditions: at 0.1 µM
[9] = molecular target: Serine/threonine-protein kinase PAK 5 (Homo sapiens) (UniProt Q9P286); conditions: at 1 µM
[10] = molecular target: Serine/threonine-protein kinase PAK 6 (Homo sapiens) (UniProt Q9NQU5); conditions: at 0.1 µM;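 further: mean PAK6 inhibition reported from the GSK PKIS screen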
Chain of Serine/threonine-protein kinase PAK 6 (Homo sapiens) (Q9NQU5 whole entry, looked up): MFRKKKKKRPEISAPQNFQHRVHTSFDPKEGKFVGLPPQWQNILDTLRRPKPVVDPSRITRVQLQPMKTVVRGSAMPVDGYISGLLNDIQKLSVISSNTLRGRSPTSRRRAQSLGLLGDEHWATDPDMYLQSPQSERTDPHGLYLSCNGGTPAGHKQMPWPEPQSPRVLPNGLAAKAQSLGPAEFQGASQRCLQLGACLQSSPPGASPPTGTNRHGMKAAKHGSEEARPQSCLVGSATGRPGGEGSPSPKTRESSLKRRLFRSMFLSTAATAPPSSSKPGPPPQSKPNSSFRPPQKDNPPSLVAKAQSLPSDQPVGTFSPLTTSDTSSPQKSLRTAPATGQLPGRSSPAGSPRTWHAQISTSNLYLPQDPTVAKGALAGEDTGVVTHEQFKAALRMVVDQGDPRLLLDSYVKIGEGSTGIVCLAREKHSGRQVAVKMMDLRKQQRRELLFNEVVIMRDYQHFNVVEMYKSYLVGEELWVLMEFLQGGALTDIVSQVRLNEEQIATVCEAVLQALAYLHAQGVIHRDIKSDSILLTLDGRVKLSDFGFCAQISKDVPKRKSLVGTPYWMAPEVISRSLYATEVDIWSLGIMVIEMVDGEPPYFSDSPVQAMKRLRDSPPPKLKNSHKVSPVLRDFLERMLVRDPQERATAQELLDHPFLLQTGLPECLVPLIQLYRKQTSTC

Chain of Serine/threonine-protein kinase 26 (Homo sapiens) (Q9P289 2-416 limits assumed): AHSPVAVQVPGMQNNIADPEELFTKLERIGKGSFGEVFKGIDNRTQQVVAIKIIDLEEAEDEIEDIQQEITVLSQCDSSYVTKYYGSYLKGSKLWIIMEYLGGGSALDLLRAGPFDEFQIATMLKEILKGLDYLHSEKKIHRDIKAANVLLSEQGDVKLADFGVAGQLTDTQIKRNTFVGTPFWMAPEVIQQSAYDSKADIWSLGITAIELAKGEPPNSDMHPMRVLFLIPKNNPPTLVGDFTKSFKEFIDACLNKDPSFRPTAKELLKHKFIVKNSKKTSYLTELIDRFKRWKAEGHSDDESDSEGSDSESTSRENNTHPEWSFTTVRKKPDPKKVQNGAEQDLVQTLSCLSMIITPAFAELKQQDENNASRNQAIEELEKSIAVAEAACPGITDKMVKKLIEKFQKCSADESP
Chain of Serine/threonine-protein kinase PAK 5 (Homo sapiens) (Q9P286 whole entry, looked up): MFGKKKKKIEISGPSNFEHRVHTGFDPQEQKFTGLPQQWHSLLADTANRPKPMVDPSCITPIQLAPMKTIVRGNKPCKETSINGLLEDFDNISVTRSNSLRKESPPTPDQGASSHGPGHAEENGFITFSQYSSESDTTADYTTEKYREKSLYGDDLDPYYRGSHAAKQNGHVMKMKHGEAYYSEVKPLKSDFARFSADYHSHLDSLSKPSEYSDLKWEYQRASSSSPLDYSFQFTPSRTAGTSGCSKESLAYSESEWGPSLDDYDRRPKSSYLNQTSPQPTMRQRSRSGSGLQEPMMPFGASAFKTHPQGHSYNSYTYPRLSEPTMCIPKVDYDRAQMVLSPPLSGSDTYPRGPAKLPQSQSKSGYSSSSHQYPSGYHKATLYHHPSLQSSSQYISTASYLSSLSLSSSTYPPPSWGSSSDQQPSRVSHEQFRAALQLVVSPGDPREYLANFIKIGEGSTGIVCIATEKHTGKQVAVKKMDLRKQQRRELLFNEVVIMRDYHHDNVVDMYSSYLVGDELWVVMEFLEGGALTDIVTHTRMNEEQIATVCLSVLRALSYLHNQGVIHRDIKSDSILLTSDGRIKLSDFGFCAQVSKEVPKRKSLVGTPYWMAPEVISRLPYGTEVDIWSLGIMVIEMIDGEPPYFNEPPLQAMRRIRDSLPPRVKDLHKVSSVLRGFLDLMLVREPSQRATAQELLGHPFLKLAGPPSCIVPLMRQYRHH
Chain of Serine/threonine-protein kinase PAK 3 (Homo sapiens) (O75914 whole entry, looked up): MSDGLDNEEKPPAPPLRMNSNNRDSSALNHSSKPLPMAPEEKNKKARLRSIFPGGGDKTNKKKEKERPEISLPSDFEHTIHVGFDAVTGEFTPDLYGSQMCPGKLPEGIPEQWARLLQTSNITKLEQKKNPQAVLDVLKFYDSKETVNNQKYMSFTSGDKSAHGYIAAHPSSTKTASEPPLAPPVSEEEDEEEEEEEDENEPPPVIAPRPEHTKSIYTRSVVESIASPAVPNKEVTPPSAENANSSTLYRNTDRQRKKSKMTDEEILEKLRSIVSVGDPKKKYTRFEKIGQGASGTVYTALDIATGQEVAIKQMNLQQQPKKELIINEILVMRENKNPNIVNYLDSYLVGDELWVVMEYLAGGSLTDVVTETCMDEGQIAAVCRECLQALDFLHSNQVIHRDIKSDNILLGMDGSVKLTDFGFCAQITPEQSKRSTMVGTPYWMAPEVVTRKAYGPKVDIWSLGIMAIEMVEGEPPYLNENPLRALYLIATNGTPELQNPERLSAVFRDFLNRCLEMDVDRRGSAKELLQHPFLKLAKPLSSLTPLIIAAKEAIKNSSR
Chain of Serine/threonine-protein kinase PAK 2 (Homo sapiens) (Q13177 whole entry): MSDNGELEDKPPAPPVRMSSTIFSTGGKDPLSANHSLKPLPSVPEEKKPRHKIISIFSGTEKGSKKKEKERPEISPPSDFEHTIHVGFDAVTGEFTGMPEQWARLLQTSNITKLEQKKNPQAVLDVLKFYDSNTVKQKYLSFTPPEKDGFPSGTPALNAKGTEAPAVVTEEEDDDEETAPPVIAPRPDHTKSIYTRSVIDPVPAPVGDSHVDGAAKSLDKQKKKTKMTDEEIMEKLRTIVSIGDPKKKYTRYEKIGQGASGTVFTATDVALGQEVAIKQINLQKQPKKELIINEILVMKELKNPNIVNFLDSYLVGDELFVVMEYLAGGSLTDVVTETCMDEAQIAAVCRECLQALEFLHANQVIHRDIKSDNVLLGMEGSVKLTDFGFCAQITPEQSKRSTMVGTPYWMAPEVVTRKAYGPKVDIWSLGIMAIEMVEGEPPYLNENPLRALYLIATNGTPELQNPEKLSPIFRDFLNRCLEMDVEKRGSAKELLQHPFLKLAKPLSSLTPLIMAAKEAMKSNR
Chain of Serine/threonine-protein kinase PAK 1 (Homo sapiens) (Q13153 whole entry): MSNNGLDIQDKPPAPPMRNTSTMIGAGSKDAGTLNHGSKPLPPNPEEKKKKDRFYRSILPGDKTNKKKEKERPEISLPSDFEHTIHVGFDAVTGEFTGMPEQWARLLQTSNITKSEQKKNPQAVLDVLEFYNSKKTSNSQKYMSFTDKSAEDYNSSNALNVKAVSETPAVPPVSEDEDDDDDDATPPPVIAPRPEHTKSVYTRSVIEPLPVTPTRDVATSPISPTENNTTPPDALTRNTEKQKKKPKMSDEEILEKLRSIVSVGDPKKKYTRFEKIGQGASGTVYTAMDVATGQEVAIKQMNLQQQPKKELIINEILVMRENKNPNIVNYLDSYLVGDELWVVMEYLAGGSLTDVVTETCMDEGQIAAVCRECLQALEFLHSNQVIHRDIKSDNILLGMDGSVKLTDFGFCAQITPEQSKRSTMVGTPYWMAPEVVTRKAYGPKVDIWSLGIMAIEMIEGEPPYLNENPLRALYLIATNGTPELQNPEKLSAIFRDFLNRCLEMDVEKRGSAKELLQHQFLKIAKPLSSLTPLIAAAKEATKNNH

SMILES | inhibition [1] | inhibition [2] | inhibition [3] | inhibition [4] | inhibition [5] | inhibition [6] | inhibition [7] | inhibition [8] | inhibition [9] | inhibition [10]
CN1CCC(C(=O)Nc2n[nH]c3nnc(-c4ccccc4)cc23)CC1 | 1.63% | 10.6% | 7.32% | 1.19% | 2.25% | 5.86% | 6.46% | 3.31% | 6.52% | –
CCn1c(-c2nonc2N)nc2cnc(Oc3cccc(NC(=O)c4ccc(OCCN5CCOCC5)cc4)c3)cc21 | 2.57% | 3.65% | 5.84% | -0.41% | 0.34% | -3.22% | 2.69% | 1.02% | -0.29% | -6.86%
CCn1c(-c2nonc2N)nc2c(C#CC(C)(C)O)nc(OC[C@@H](N)c3ccccc3)cc21 | 14.1% | -5.15% | 1.43% | 3.89% | 36.3% | -1.93% | 0.72% | 87% | 87.7% | 90.8%
O=C1NC(=O)C(N2CCc3ccccc32)=C1c1ccc(Cl)cc1 | -1.05% | 8.65% | 7.01% | 2.34% | 1.81% | 5.1% | 5.8% | 0.62% | -2.87% | 2.3%
O=C1NC(=O)C(c2ccc(Cl)cc2)=C1Nc1ccc(Cl)c(C(=O)O)c1 | -0.4% | -2.53% | 2.15% | -1.89% | -1.88% | -3.46% | -2.5% | 0.14% | 0.32% | 13.1%
CS(=O)(=O)Nc1ccc(N/C=C2\C(=O)Nc3ccccc32)cc1 | -0.36% | -4.5% | -3.06% | -1.89% | -3.37% | -3.72% | -2.59% | -2.35% | 0.84% | -9.71%
COc1ccccc1Nc1ncc(-c2ccccc2)o1 | 0.41% | 10.5% | 12.7% | 1.73% | 1.5% | 6.21% | 6.38% | -2.83% | -2.65% | –
Cc1ccc(C(=O)NC2CCCCC2)cc1-c1ccc(C(=O)NCC2CC2)cc1 | -1.45% | 6.65% | 4.6% | 2.09% | 1.97% | 4.22% | 4.44% | 4.34% | 13.6% | -2.81%
COc1cc2ncn(-c3cc(OCc4ccccc4Cl)c(C(N)=O)s3)c2cc1OC | -3.28% | 3.48% | 1.43% | -1.4% | -1.31% | -3.29% | 1.37% | -3.38% | 0.31% | -7.38%
Cn1cc(C=C2C(=O)Nc3cccnc32)c2ccccc21 | 1.1% | 5.04% | 6% | 0.8% | 0.31% | 2.68% | 3% | -6.57% | -5.19% | -3.53%
CCCN1CCC=C(c2ccc(Nc3nc(Nc4ccccc4C(N)=O)c4cc[nH]c4n3)c(C)c2)C1 | -1.15% | 8.77% | 12.7% | 2.2% | 3.03% | 5% | 6.44% | 6.43% | 14.2% | –
N#Cc1c(NC(=O)c2cccc3ccccc23)sc2c1CCCC2 | 1.23% | 5.02% | 3.74% | 0.12% | 1.16% | 2.52% | 3.41% | -2.18% | -9.6% | 7.76%
O=C1Nc2ccc(C(=O)c3ccco3)cc2C1=Cc1cc(Cl)c(O)c(Cl)c1 | 21.4% | 1.1% | 3.96% | 1.29% | 0.81% | 2.57% | 3.42% | 0.93% | 5.07% | 1.03%
CCN1CCC(CC(=O)Nc2n[nH]c3nc(-c4cccs4)c(Br)cc23)CC1 | 12% | -4.19% | -3.71% | -2.22% | -2.2% | -1.67% | -3.03% | 0.15% | 16.4% | –
Nc1nc(-c2ccccn2)c(-c2ccc3ncccc3n2)s1 | -0.98% | 3.7% | 4.24% | 1.82% | 1.66% | 3.03% | 3.63% | 5.99% | 4.49% | -7.45%
CNC(=O)c1cncc(/C=C/c2c(Cl)cccc2Cl)c1 | -0.15% | 4.17% | 11% | 1.59% | 0.88% | 4.45% | 5.48% | 5.92% | 6.55% | –
Fc1cccc(COc2ccc(Nc3ncnc4sc(-c5cccs5)cc34)cc2Cl)c1 | -0.58% | 1.63% | 1.64% | -0.69% | -1.1% | -0.01% | 2.7% | -2.5% | -7.05% | -3.68%

SMILES | inhibition [1] | inhibition [2] | inhibition [3] | inhibition [4] | inhibition [5] | inhibition [6] | inhibition [7] | inhibition [8] | inhibition [9] | inhibition [10]
CCn1c(-c2nonc2N)nc2c(C#CC(C)(C)O)nc(CN3CCCC3)cc21 | 7.65% | 0.14% | 2.33% | -2.93% | -0.92% | -0.82% | 0.31% | -4.5% | -1.51% | 10.8%
CC1=C(C(=O)Nc2ccc3[nH]ncc3c2)C(c2ccc(F)cc2)NC(=O)N1 (centres undefined) | -0.49% | 4.25% | 9.83% | -0.87% | -0.03% | 2.64% | 1.55% | -0.45% | 5.58% | 2.39%
COc1ccc(COc2ccc(Cc3cnc(N)nc3N)cc2OC)cc1 | 0.63% | 1.82% | 5.79% | 0.46% | 0.32% | 1.75% | 1.06% | 0.6% | 7.84% | 0.33%
COc1cc2ncn(-c3cc(O[C@@H](C)c4ccccc4Cl)c(C(N)=O)s3)c2cc1OC | -7.1% | 7.98% | 9.51% | 1.89% | 2.93% | 5.16% | 5.27% | 2.62% | 4.73% | -0.86%
NS(=O)(=O)c1ccc(N/N=C2\C(=O)Nc3ccc(C(=O)NCCc4c[nH]cn4)cc32)cc1 | 6.15% | 3.1% | 7.85% | 1.34% | 3.15% | 4.63% | 6.49% | 2.86% | 3.33% | 10.1%
CC(C)=Cc1cccc2c1/C(=N/Nc1ccc(S(N)(=O)=O)cc1)C(=O)N2 | 35.5% | -2.27% | 1.28% | 0.39% | 1.15% | 0.22% | 1.61% | 8.32% | 3.26% | 7.25%
CCc1cccc(NC(=O)Nc2ccc(Oc3ccc4nc(NC(=O)OC)[nH]c4c3)cc2)c1 | 2.74% | 1.22% | 2.79% | 0.53% | 0.26% | 0.88% | 2.93% | 8.59% | -2.14% | 15.4%
COc1ccc(-c2ccncc2)cc1C(N)=O | -5.1% | 4.54% | 10% | 2.37% | 3.02% | 5.3% | 10.3% | 5.08% | 8.05% | -8.8%
COc1ccc2cc(-c3c(-c4ccncc4)nc(-c4ccc([S+](C)[O-])cc4)n3C)ccc2c1 (centres undefined) | -1.05% | 4.83% | 2.57% | 1.33% | 1.31% | 3.03% | 3.28% | -4.32% | -3.64% | -2.25%
COc1cc(C=NNc2ncnc3c2cnn3-c2ccccc2)ccc1O | 13.3% | 4.14% | 5.41% | 2.39% | 1.53% | 2.39% | 2.83% | -3.08% | 0.18% | 5.73%
NC(=O)c1ccc(-c2nc(-c3ccccn3)c(-c3ccc4c(c3)OCO4)[nH]2)cc1 | 2.93% | 4.04% | 5.77% | 0.67% | 1.08% | 2.68% | 2.97% | -3.79% | -0.72% | -8.04%
CS(=O)(=O)CCNCc1ccc(-c2ccc3ncnc(Nc4ccc(OCc5ccccc5)c(Cl)c4)c3c2)o1 | 0.42% | -1.29% | 7.48% | 0.77% | -0.12% | -0.48% | -0.08% | -6.06% | -8.65% | –
CC(=O)Nc1cccc(C#Cc2cncnc2Nc2ccc(OCc3cccc(F)c3)c(Cl)c2)n1 | 2.51% | 1.24% | 0.67% | -0.89% | -0.09% | -0.61% | -0.35% | 4.91% | 9.12% | 10.8%
CS(=O)(=O)CCNCc1nc(-c2ccc3ncnc(Nc4ccc(F)c(Cl)c4)c3c2)cs1 | 0.43% | 2.77% | 4.21% | 1.56% | 1.25% | 2% | 3.08% | 2.01% | 8.16% | 5.79%
[O-][S+]1CCN(Cc2ccc(-c3ccc4ncnc(Nc5ccc(OCc6ccccc6)c(F)c5)c4c3)o2)CC1 | 5.46% | 1.29% | 5.06% | 0.28% | -0.13% | 1.32% | 1.96% | -1.94% | -2.2% | 2.21%
Nc1ncnc2occ(-c3ccc(NC(=O)Nc4cccc(C(F)(F)F)c4)cc3)c12 | -4.13% | 6.38% | 5.2% | 1.77% | 1.5% | 6.37% | 5.54% | 2.15% | 3.35% | -0.62%
